# According to PubChem BioAssay AID1159580 (chemical genetic matrix, 2015):
# Screen size: about 5,500 compounds; about 2,000 (36%) were called active. Not shown: some 18% with an inconclusive outcome. This is one part of the list. A number with no mark means an inactive call. Cut-off read from the data, not from the text of the source: active = normalized growth mostly below about 0.91 (no sharp cut-off); inconclusive = no clear call, values can overlap the other calls; inactive = mostly above about 0.92.
# Test: chemical genetic growth profiling, strain panel (AID 1159580);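 note: tested at 20 µM; growth read once vehicle control cultures reached saturation at 30 °C; 1 = growth at the plate median or of vehicle wells; lower values mean less growth of the strain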
# Settings: growth OD
smiles,measurement,setting,value
CC(=O)Nc1ccc(OC(=O)c2ccccc2O)cc1,normalized growth,"S. cerevisiae deletion strains, locus YJR066W, strain TOR1, hits give low values",0.929
same,normalized growth,"S. cerevisiae deletion strains, locus YJR075W, strain HOC1, hits give low values",0.85 (active)
same,normalized growth,"S. cerevisiae deletion strains, locus YKL009W, strain mrt4, hits give low values",0.848 (active)
same,normalized growth,"S. cerevisiae deletion strains, locus YKL068W, hits give low values",0.96
same,normalized growth,"S. cerevisiae deletion strains, locus YKL085W, strain MDH1 (second series), hits give low values",0.95
same,normalized growth,"S. cerevisiae deletion strains, locus YKL085W, strain MDH1, hits give low values",0.95
same,normalized growth,"S. cerevisiae deletion strains, locus YKL160W, strain elf1, hits give low values",0.978
same,normalized growth,"S. cerevisiae deletion strains, locus YKL190W, strain CNB1, hits give low values",0.987
same,normalized growth,"S. cerevisiae deletion strains, locus YKR001C, strain vps1, hits give low values",0.794 (active)
same,normalized growth,"S. cerevisiae deletion strains, locus YKR026C, strain gcn3, hits give low values",0.965
same,normalized growth,"S. cerevisiae deletion strains, locus YKR091W, strain srl3, hits give low values",0.962
same,normalized growth,"S. cerevisiae deletion strains, locus YLL001W, strain dnm1, hits give low values",0.96
same,normalized growth,"S. cerevisiae deletion strains, locus YLL026W, hits give low values",0.978
same,normalized growth,"S. cerevisiae deletion strains, locus YLL041C, strain sdh2, hits give low values",0.995
same,normalized growth,"S. cerevisiae deletion strains, locus YLR027C, strain aat2, hits give low values",0.992
same,normalized growth,"S. cerevisiae deletion strains, locus YLR039C, strain RIC1, hits give low values",0.676
same,normalized growth,"S. cerevisiae deletion strains, locus YLR058C, strain SHM2, hits give low values",0.941
same,normalized growth,"S. cerevisiae deletion strains, locus YLR102C, strain apc9, hits give low values",0.943
same,normalized growth,"S. cerevisiae deletion strains, locus YLR113W, strain HOG1, hits give low values",0.901
same,normalized growth,"S. cerevisiae deletion strains, locus YLR221C, strain rsa3, hits give low values",0.871 (active)
same,normalized growth,"S. cerevisiae deletion strains, locus YLR258W, strain gsy2, hits give low values",0.918
same,normalized growth,"S. cerevisiae deletion strains, locus YLR262C, strain YPT6 (second series), hits give low values",0.972
same,normalized growth,"S. cerevisiae deletion strains, locus YLR262C, strain YPT6, hits give low values",0.733
same,normalized growth,"S. cerevisiae deletion strains, locus YLR268W, strain sec22, hits give low values",0.894
same,normalized growth,"S. cerevisiae deletion strains, locus YLR320W, strain mms22, hits give low values",0.832 (active)
same,normalized growth,"S. cerevisiae deletion strains, locus YLR330W, strain CHS5, hits give low values",0.959
same,normalized growth,"S. cerevisiae deletion strains, locus YLR342W, strain FKS1 (second series), hits give low values",0.938
same,normalized growth,"S. cerevisiae deletion strains, locus YLR342W, strain FKS1, hits give low values",1.01
same,normalized growth,"S. cerevisiae deletion strains, locus YLR357W, strain rsc2, hits give low values",0.929
same,normalized growth,"S. cerevisiae deletion strains, locus YLR370C, strain arc18, hits give low values",0.934
same,normalized growth,"S. cerevisiae deletion strains, locus YLR371W, strain rom2, hits give low values",0.952
same,normalized growth,"S. cerevisiae deletion strains, locus YLR384C, strain iki3, hits give low values",1
same,normalized growth,"S. cerevisiae deletion strains, locus YLR418C, strain cdc73, hits give low values",0.682 (active)
same,normalized growth,"S. cerevisiae deletion strains, locus YML016C, strain PPZ1, hits give low values",0.977
same,normalized growth,"S. cerevisiae deletion strains, locus YML032C, strain rad52, hits give low values",0.897 (active)
same,normalized growth,"S. cerevisiae deletion strains, locus YML120C, strain ndi1, hits give low values",0.951
same,normalized growth,"S. cerevisiae deletion strains, locus YML124C, strain tub3, hits give low values",0.955
same,normalized growth,"S. cerevisiae deletion strains, locus YMR058W, strain fet3, hits give low values",0.939
same,normalized growth,"S. cerevisiae deletion strains, locus YMR078C, strain ctf18, hits give low values",0.935
same,normalized growth,"S. cerevisiae deletion strains, locus YMR125W, strain sto1, hits give low values",0.982
same,normalized growth,"S. cerevisiae deletion strains, locus YMR129W, hits give low values",0.989
same,normalized growth,"S. cerevisiae deletion strains, locus YMR205C, strain PFK2, hits give low values",0.967
same,normalized growth,"S. cerevisiae deletion strains, locus YMR223W, strain ubp8, hits give low values",0.938
same,normalized growth,"S. cerevisiae deletion strains, locus YMR231W, strain pep5, hits give low values",1.01
same,normalized growth,"S. cerevisiae deletion strains, locus YMR307W, strain GAS1, hits give low values",0.707
same,normalized growth,"S. cerevisiae deletion strains, locus YNL067W, strain RPL9B, hits give low values",0.897
same,normalized growth,"S. cerevisiae deletion strains, locus YNL071W, strain lat1, hits give low values",0.809 (active)
same,normalized growth,"S. cerevisiae deletion strains, locus YNL153C, strain GIM3, hits give low values",0.936
same,normalized growth,"S. cerevisiae deletion strains, locus YNL183C, strain NPR1, hits give low values",0.858
same,normalized growth,"S. cerevisiae deletion strains, locus YNL209W, strain ssb2, hits give low values",0.95
same,normalized growth,"S. cerevisiae deletion strains, locus YNL233W, strain BNI4, hits give low values",0.832 (active)
same,normalized growth,"S. cerevisiae deletion strains, locus YNL248C, strain rpa49, hits give low values",0.862 (active)
same,normalized growth,"S. cerevisiae deletion strains, locus YNL250W, strain rad50, hits give low values",0.978
same,normalized growth,"S. cerevisiae deletion strains, locus YNL271C, strain bni1, hits give low values",0.955
same,normalized growth,"S. cerevisiae deletion strains, locus YNL298W, strain CLA4, hits give low values",0.925
same,normalized growth,"S. cerevisiae deletion strains, locus YNL307C, strain MCK1, hits give low values",0.576 (active)
same,normalized growth,"S. cerevisiae deletion strains, locus YNL322C, strain KRE1 (second series), hits give low values",0.888 (active)
same,normalized growth,"S. cerevisiae deletion strains, locus YNR049C, strain mso1, hits give low values",0.964
same,normalized growth,"S. cerevisiae deletion strains, locus YNR052C, strain pop2, hits give low values",0.98
same,normalized growth,"S. cerevisiae deletion strains, locus YOL006C, strain TOP1, hits give low values",0.463 (active)
same,normalized growth,"S. cerevisiae deletion strains, locus YOL012C, strain htz1",0.544
same,normalized growth,"S. cerevisiae deletion strains, locus YOL147C, strain pex11, hits give low values",0.943
same,normalized growth,"S. cerevisiae deletion strains, locus YOR001W, strain rrp6, hits give low values",0.962
same,normalized growth,"S. cerevisiae deletion strains, locus YOR061W, strain CKA2, hits give low values",0.967
same,normalized growth,"S. cerevisiae deletion strains, locus YOR069W, strain VPS5, hits give low values",0.985
same,normalized growth,"S. cerevisiae deletion strains, locus YOR070C, strain gyp1, hits give low values",0.932
same,normalized growth,"S. cerevisiae deletion strains, locus YOR080W, strain dia2, hits give low values",1.02
same,normalized growth,"S. cerevisiae deletion strains, locus YOR083W, strain WHI5, hits give low values",0.928
same,normalized growth,"S. cerevisiae deletion strains, locus YOR106W, strain vam3, hits give low values",0.954
same,normalized growth,"S. cerevisiae deletion strains, locus YOR136W, strain idh2, hits give low values",0.948
same,normalized growth,"S. cerevisiae deletion strains, locus YOR144C, strain elg1, hits give low values",0.947
same,normalized growth,"S. cerevisiae deletion strains, locus YOR184W, strain ser1, hits give low values",0.756 (active)
same,normalized growth,"S. cerevisiae deletion strains, locus YOR231W, strain MKK1, hits give low values",0.909
same,normalized growth,"S. cerevisiae deletion strains, locus YOR265W, strain rbl2, hits give low values",0.987
same,normalized growth,"S. cerevisiae deletion strains, locus YOR270C, strain vph1, hits give low values",0.635 (active)
same,normalized growth,"S. cerevisiae deletion strains, locus YOR290C, strain snf2, hits give low values",0.857 (active)
same,normalized growth,"S. cerevisiae deletion strains, locus YOR316C, strain cot1, hits give low values",0.947
same,normalized growth,"S. cerevisiae deletion strains, locus YPL051W, strain arl3, hits give low values",0.957
same,normalized growth,"S. cerevisiae deletion strains, locus YPL078C, strain atp4, hits give low values",0.83 (active)
same,normalized growth,"S. cerevisiae deletion strains, locus YPL106C, strain sse1, hits give low values",0.926
same,normalized growth,"S. cerevisiae deletion strains, locus YPL240C, strain hsp82, hits give low values",0.973
same,normalized growth,"S. cerevisiae deletion strains, locus YPL241C, strain CIN2, hits give low values",0.977
same,normalized growth,"S. cerevisiae deletion strains, locus YPL256C, strain CLN2, hits give low values",0.881
same,normalized growth,"S. cerevisiae deletion strains, locus YPR119W, strain clb2, hits give low values",0.941
same,normalized growth,"S. cerevisiae deletion strains, locus YPR141C, strain kar3, hits give low values",0.967
same,normalized growth,"S. cerevisiae deletion strains, locus YPR163C, strain tif3, hits give low values",0.931
same,normalized growth,"S. cerevisiae deletion strains, locus YPR167C, strain met16, hits give low values",0.94
same,normalized growth,"S. cerevisiae deletion strains, strain wtn01, hits give low values",0.915
same,normalized growth,"S. cerevisiae strains, strain wild type, hits give low values",0.952
